Assay results reported in the supplement of paper PMC10849652.
The full data set covers some 7,900 targets. This sample favours those with a hit. About 0.6% of all pairs of compound and target were hits. Unmarked numbers belong to inactive results.

Key:
Assay in all cases: log2 fold change, soluble protein after heating vs DMSO (PISA); higher = thermal stabilisation; K562 cells, 10 uM, 30 min; active = over 0.2 and 3.5 SD of the protein, either way, in both replicates (recomputed)
IRAK-1-4 Inhibitor I = compound: C1COCCN1CCN2C3=CC=CC=C3N=C2NC(=O)C4=CC(=CC=C4)[N+](=O)[O-] [IRAK-1-4 Inhibitor I]
In short: (§1)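 Aliquots of K562 cells (2×10^6 cells/mL) treated with 10 μM compound for 30 min were heated for 3 min over 48°C-58°C. After pooling and extraction in PBS with 0.5% NP-40 at 4°C, soluble protein from a 21,000xg, 90 min spin was quantified by TMTpro 16plex LC-MS/MS with channel sums equalised. Thermal stability is expressed against control samples, from duplicates, as a log2 fold change.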

[1] = compound: CC(=O)c1cnc2ccc(-c3cc(Cl)c(O)c(Cl)c3)nc2c1N[C@H]1CC[C@H](CN(C)C)CC1
In short: as §1

ralimetinib = compound: CC(C)(C)Cn1c(N)nc2ccc(-c3[nH]c(C(C)(C)C)nc3-c3ccc(F)cc3)nc21 [ralimetinib]
In short: as §1

[2] = compound: CC(C)(O)CC(=O)NCCn1ccc2ncnc(Nc3ccc(Oc4cccc(C(F)(F)F)c4)c(Cl)c3)c21
In short: as §1

[3] = compound: CC(C)C1=C2N=C(C=C(N2N=C1)NCC3=CC=CC=C3)NCCCCCCN
In short: as §1

[4] = compound: CC(C)C[C@@H](C=O)NC(=O)[C@H](CC(C)C)NC(=O)[C@H](CC(C)C)NC(=O)OCc1ccccc1
In short: as §1

pinometostat = compound: CC(C)N(C[C@H]1O[C@@H](n2cnc3c(N)ncnc32)[C@H](O)[C@@H]1O)[C@H]1C[C@@H](CCc2nc3cc(C(C)(C)C)ccc3[nH]2)C1 [pinometostat]
In short: as §1

[5] = compound: CC1=C(C(CC(=O)N1)C2=CC=C(C=C2)C(F)(F)F)C(=O)NC3=C(C=C4C(=C3)C=NN4)F
In short: as §1

[6] = compound: CC1=C(C2=C(C=C1)C(=O)C3=CC=CC=C3N2CCCN)C
In short: as §1

[7] = compound: CC1=C(C=C(C=C1)NC(=O)C2=CC(=CC=C2)C(C)(C)C#N)NC3=CC4=C(C=C3)N=CN(C4=O)C
In short: as §1

[8] = compound: CC1=C(C=C(C=C1)NC(=O)C2=CC(=CC=C2)N(C)C)NC(=O)C3=CC=C(C=C3)O
In short: as §1

[9] = compound: CC1=CC=C(C=C1)SC2=C3C=C(SC3=CN=C2)C(=O)N
In short: as §1

[10] = compound: CC1=NC(=CC=C1)C2=C(N=C(N2)C(C)(C)C)C3=CC4=NC=CN=C4C=C3
In short: as §1

Nexturastat A = compound: CCCCN(Cc1ccc(C(=O)NO)cc1)C(=O)Nc1ccccc1 [Nexturastat A]
In short: as §1

vemurafenib = compound: CCCS(=O)(=O)Nc1ccc(F)c(C(=O)c2c[nH]c3ncc(-c4ccc(Cl)cc4)cc23)c1F [vemurafenib]
In short: as §1

[11] = compound: CCCS(=O)(=O)Nc1ccc(F)c(C(=O)c2c[nH]c3ncc(Cl)cc23)c1F
In short: as §1

[12] = compound: CCCc1cc(C)[nH]c(=O)c1CNC(=O)c1cc(-c2ccnc(N3CCN(C)CC3)c2)cc2c1cnn2C(C)C
In short: as §1

givinostat = compound: CCN(CC)Cc1ccc2cc(COC(=O)Nc3ccc(C(=O)NO)cc3)ccc2c1 [givinostat]
In short: as §1

barasertib = compound: CCN(CCCOc1ccc2c(Nc3cc(CC(=O)Nc4cccc(F)c4)[nH]n3)ncnc2c1)CCOP(=O)(O)O [barasertib]
In short: as §1

ibrutinib = compound: C=CC(=O)N1CCC[C@@H](n2nc(-c3ccc(Oc4ccccc4)cc3)c3c(N)ncnc32)C1 [ibrutinib]
In short: as §1

UniProt Q969S0, sequence (Q969S0 whole entry, looked up): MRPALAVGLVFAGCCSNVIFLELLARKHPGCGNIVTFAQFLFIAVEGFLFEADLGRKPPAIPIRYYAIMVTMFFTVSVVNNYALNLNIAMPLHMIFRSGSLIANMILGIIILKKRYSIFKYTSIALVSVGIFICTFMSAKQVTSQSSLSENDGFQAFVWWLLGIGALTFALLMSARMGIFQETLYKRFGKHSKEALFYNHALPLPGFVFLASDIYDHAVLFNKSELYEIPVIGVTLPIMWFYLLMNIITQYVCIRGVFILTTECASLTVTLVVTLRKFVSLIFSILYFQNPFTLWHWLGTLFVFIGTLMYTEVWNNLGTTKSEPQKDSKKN
UniProt Q13247, sequence (Q13247 whole entry, looked up): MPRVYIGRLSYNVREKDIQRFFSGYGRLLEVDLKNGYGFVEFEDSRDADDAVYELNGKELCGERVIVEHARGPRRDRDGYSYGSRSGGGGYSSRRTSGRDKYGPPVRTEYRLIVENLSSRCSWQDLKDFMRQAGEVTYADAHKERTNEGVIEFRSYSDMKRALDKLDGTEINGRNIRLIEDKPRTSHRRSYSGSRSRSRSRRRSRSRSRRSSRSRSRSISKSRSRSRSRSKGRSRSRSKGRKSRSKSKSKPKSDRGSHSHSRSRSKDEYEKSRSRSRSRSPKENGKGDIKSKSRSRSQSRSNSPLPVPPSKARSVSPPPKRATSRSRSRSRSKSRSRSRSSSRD
UniProt Q93075, sequence (Q93075 whole entry, looked up): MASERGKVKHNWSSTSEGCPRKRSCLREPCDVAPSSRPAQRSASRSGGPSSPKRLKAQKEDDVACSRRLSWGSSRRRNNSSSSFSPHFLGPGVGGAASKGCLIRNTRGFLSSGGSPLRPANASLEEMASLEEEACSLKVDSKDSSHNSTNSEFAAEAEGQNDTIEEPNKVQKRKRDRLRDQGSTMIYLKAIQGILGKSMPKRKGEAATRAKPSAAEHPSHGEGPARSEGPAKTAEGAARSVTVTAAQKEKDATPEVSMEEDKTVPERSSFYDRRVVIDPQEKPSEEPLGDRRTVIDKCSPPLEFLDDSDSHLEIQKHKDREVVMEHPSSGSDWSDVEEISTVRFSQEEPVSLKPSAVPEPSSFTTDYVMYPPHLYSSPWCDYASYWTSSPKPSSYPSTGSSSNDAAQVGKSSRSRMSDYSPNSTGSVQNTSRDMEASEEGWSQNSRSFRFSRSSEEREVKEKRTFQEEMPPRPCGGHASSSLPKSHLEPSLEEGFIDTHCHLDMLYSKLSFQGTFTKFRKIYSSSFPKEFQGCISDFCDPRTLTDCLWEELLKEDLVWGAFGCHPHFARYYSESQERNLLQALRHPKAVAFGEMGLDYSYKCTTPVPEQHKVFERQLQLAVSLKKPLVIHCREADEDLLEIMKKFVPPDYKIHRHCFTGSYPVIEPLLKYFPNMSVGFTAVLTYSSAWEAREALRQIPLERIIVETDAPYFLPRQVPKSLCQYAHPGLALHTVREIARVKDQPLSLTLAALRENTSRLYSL
UniProt P36956, sequence (P36956 whole entry, looked up): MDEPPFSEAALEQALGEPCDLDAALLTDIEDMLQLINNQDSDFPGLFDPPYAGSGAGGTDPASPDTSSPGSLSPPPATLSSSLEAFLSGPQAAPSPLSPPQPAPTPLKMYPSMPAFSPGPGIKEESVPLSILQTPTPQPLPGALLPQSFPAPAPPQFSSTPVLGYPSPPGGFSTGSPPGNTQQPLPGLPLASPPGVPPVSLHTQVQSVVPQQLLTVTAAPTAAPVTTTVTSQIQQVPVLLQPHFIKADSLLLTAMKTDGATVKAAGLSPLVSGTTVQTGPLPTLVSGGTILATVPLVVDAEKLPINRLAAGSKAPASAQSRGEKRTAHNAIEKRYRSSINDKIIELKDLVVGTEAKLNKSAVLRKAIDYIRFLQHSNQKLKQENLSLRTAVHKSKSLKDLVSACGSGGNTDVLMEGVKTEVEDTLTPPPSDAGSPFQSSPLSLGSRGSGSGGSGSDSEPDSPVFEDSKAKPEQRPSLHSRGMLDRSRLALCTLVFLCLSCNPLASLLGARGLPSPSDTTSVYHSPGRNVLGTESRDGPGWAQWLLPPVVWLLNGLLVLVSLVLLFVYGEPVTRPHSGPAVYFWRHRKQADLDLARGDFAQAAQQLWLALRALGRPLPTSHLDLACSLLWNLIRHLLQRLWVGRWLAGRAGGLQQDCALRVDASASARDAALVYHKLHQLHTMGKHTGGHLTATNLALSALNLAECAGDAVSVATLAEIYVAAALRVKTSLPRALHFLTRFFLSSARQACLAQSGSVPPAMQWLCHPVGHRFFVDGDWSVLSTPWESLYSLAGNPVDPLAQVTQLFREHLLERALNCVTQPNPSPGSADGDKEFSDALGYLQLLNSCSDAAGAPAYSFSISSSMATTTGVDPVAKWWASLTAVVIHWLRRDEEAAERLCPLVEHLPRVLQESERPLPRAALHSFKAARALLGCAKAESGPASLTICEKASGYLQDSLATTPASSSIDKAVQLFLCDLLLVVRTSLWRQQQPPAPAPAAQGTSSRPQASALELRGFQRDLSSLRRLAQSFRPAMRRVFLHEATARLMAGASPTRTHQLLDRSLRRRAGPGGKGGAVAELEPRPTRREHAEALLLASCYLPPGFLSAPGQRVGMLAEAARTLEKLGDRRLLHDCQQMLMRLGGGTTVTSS
UniProt O94901, sequence (O94901 whole entry, looked up): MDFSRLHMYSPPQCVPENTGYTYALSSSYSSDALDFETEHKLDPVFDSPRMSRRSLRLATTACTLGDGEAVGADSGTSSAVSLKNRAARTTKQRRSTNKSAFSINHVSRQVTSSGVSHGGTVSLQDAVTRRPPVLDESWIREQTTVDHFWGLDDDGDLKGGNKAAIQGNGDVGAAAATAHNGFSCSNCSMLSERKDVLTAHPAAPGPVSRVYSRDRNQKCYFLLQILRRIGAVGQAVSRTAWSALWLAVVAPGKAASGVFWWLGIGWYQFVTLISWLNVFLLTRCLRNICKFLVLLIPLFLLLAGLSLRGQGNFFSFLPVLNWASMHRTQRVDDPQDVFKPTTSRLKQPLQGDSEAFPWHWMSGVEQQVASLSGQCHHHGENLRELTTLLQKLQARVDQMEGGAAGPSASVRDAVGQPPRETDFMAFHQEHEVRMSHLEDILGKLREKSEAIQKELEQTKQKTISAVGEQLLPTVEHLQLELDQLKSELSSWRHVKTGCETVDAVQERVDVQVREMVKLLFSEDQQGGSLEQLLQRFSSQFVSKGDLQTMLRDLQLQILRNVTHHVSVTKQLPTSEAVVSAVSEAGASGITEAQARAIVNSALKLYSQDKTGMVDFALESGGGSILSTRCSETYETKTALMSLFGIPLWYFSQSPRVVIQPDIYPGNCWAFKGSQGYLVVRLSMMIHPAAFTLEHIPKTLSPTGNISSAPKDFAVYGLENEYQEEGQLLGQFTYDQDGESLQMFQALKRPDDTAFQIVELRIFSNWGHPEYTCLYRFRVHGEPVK
UniProt P12931, sequence (P12931 whole entry, looked up): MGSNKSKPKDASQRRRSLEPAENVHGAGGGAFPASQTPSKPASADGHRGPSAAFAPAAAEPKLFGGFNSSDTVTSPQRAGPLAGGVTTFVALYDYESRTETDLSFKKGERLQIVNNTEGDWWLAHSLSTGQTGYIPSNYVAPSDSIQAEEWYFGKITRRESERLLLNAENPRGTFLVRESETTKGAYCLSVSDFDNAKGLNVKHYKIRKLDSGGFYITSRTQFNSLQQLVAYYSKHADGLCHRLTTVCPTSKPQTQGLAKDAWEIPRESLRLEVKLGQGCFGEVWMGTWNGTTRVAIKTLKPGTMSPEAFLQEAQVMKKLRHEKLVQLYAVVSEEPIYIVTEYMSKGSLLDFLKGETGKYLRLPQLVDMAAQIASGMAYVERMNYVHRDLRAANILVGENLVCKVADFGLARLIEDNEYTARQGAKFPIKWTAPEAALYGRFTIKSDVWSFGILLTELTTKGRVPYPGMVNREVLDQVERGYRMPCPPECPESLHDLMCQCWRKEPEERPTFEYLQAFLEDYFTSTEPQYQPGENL
UniProt Q02086, sequence (Q02086 whole entry, looked up): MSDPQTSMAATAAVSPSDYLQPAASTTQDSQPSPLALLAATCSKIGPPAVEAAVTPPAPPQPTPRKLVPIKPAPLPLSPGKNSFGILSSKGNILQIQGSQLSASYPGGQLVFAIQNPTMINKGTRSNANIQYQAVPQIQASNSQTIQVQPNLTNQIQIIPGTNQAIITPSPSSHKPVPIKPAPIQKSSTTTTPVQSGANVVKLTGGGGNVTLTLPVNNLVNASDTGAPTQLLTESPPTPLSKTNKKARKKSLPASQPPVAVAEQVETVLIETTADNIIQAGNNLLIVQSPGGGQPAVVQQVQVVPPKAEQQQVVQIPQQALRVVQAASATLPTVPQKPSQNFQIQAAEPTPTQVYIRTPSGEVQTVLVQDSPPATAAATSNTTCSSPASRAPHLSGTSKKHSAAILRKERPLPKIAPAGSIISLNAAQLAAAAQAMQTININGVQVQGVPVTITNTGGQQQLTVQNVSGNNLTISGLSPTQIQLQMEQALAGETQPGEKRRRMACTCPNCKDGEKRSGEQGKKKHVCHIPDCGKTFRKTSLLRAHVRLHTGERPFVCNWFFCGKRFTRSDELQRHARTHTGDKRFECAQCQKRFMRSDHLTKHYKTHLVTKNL

Row | Target | log2 fold change (IRAK-1-4 Inhibitor I) | log2 fold change [1] | log2 fold change (ralimetinib) | log2 fold change [2] | log2 fold change [3] | log2 fold change [4] | log2 fold change (pinometostat) | log2 fold change [5] | log2 fold change [6] | log2 fold change [7] | log2 fold change [8] | log2 fold change [9] | log2 fold change [10] | log2 fold change (Nexturastat A) | log2 fold change (vemurafenib) | log2 fold change [11] | log2 fold change [12] | log2 fold change (givinostat) | log2 fold change (barasertib) | log2 fold change (ibrutinib)
1 | SRC isoform 2 (UniProt P12931) | -0.018 | -0.251 | -0.136 | -0.22 | 0.159 | 0.05 | 0.087 | 0.067 | 0.02 | -0.006 | 0.022 | -0.016 | -0.06 | -0.075 | 0.068 | 0.069 | -0.06 | -0.091 | -0.01 | 
2 | SRCAP (UniProt Q6ZRS2) | -0.42 (active) |  | 0.036 |  | 0.046 | 0.12 | 0.037 | 0.078 | 0.103 | -0.177 | -0.286 | 0.058 | 0.036 |  | 0.278 | 0.082 | -0.02 | -0.041 | 0.026 | 0
3 | SLC35B4 (UniProt Q969S0) | 0.092 | 0.184 |  | 0.098 | -0.02 |  | -0.056 | -0.055 | 0.059 | 0.018 |  |  | -0.064 | -0.061 | 0.062 |  | -0.002 | 0.077 | -0.01 | 0.023
4 | SP2 (UniProt Q02086) | -0.126 | -0.472 |  |  |  |  | 0.212 |  |  | -0.032 |  |  | -0.122 |  |  |  |  |  |  | 
5 | SREBF1 isoform 4 (UniProt P36956) | 0.008 |  |  | -0.404 | -0.077 |  | -0.088 |  |  |  |  |  | 0.035 | 0.063 |  |  | -0.932 (active) | 0.051 | -0.071 | 0.025
6 | SRSF6 (UniProt Q13247) | -0.082 | -0.167 |  | 0.234 | -0.086 |  | 0.116 | 0.003 | -0.744 | -0.012 |  | -0.16 | 0.126 | 0.248 | -0.024 | -0.058 | 0.104 | 0.019 | -0.059 | -0.072
7 | SUN1 isoform 9 (UniProt O94901) | -0.028 | -0.114 | 0.067 | 0.115 | -0.149 | 0.042 | 0.128 | 0.127 | -0.05 | -0.164 | 0.047 | 0.029 | 0.04 | 0.11 | -0.21 | -0.005 | 0.037 | 0.078 |  | 
8 | TATDN2 (UniProt Q93075) | -0.006 | -0.402 (active) |  | 0.102 | 0.058 |  | 0.047 | -0.023 | -0.218 | -0.256 |  | 0.048 | -0.07 | 0.092 | 0.168 | 0.019 |  | -0.004 | 0.126 | 0.072
